Results as given in PubChem BioAssay AID743415 (Broad Institute, 2014).
Entries with a potency or affinity are not part of this list.

assay: reduction of endogenous Shn3 mRNA, dose response, qPCR, Clone20 cells, cherry-pick (AID 743415); settings: overnight; series mostly up to 35 µM; relative Shn3 expression (fraction): at the top concentration;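 active = compounds lowering Shn3 expression whose fitted half-maximal concentration is at most twice the top valid dose; inconclusive = flat partial decrease or an invalid curve fit; inactive = the rest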

Relative Shn3 expression (fraction), inactive:
CCCCN1CC(COCc2ccccc2)Oc2cccc(Oc3ccc(C(C)C)cc3)c2S1(=O)=O (stereo unspecified) 1.44
CC(C)CCOc1cccc(OCC(=O)Nc2ccncc2)c1 1.53
Cc1onc(-c2ccccc2Cl)c1C(=O)N(C)C1CCCCC1 1.02
COCOCCn1cc(CN2CCS(=O)(=O)N(Cc3ccc(-c4ccc(Cl)c(Cl)c4)cc3)C(C(C)C)C2=O)nn1 (stereo unspecified) 1.43
CCCOC(=O)c1ccc(OCC(O)Cn2c(C)nc3ccccc32)cc1 (stereo unspecified) 1.21
CN(CC(=O)Nc1ccccc1Cl)C(=O)c1cccc(S(=O)(=O)N2CCN(c3ccccc3)CC2)c1 1.95
CCCCOCCCNc1ncnc2c1[nH]c1ccccc12 1.63
COc1ccc(-c2cc(C(F)(F)F)nc(S(C)(=O)=O)n2)cc1 0
Cc1ccc([C@@H]2CC(=O)[C@@H]3CN(S(=O)(=O)c4ccccc4C)[C@H](c4ccc(Cl)cc4)C[C@@H]3N2S(=O)(=O)c2ccc(C)cc2)cc1 1.34
CC(C)(C)C(=O)Nc1ccc(NC(=O)c2ccco2)nc1 0.709
Cc1ccnc(SCC(=O)Nc2sc3c(c2C#N)CCCC3)n1 1.33
Cc1ccccc1C(=O)N1CCN(c2ccc(NC(=O)CSc3ccc(Cl)cc3)cc2)CC1 2.02
COc1cccc(-n2c(C)nc3c(cnn3-c3ccc(Cl)cc3)c2=O)c1 1.26
c1ccc(CNc2ncnc3scc(-c4cccs4)c23)nc1 0.593
COCCNc1nc(NCc2ccc(C(C)C)cc2)c2sccc2n1 1.75
CCc1ccccc1NC(=O)COC(=O)c1c(C)nsc1NC 1.31
Cc1cccc(NS(=O)(=O)c2ccc(C3CCCCC3)cc2)c1 2.21
O=C(CSc1c2c(nc3ccc(Cl)cc13)CCCC2)NCc1ccco1 4.77
O=C(Cn1cnc2ccccc21)Nc1cccc(S(=O)(=O)N2CCCC2)c1 0.958
CC1Cc2cc(S(=O)(=O)N3CCN(c4ccc(Cl)cc4)CC3)ccc2N1C(=O)C1CC1 (stereo unspecified) 1.16
Cn1nc(CC(=O)Nc2ccc3c(c2)OCCO3)c2ccccc2c1=O 1.02
CCOc1cc(CNCCc2ccc(S(N)(=O)=O)cc2)ccc1OCc1ccccc1 2.11
CCOC(=O)c1cn(CC(=O)Nc2cccc(Cl)c2C)nn1 0.955
Cc1ccc2nc(NC(=O)C3CCN(S(=O)(=O)c4ccc5c(c4)oc(=O)n5C)CC3)sc2c1 1.28
Cc1ccc(NC(=O)c2cc(S(=O)(=O)NCCC3=CCCCC3)ccc2F)cc1F 1.86
CCCn1c(C)cc(C(=O)CN2C(=O)c3ccccc3S2(=O)=O)c1C 1.12
Cc1ccc(-c2csc(N3CCC(NS(=O)(=O)c4ccc5c(c4)OCCO5)CC3)n2)cc1 1.51
CCOC(=O)c1oc2ccc(S(=O)(=O)n3nc(-c4ccc(OC)cc4)cc3N)cc2c1C 1.18
Nc1ncnc2c1c(-c1ccc(Oc3ccccc3)cc1)cn2C1CCCC1 0.905
O=C(Nc1ccc(Cl)cc1)c1cc(S(=O)(=O)N2CCOCC2)cs1 1.29
Cn1c(=O)c2c(nc(NCc3ccco3)n2CCc2ccccc2)n(C)c1=O 1.31
Cc1nc(NC(C)c2ccccc2)c2oc3ccccc3c2n1 (stereo unspecified) 1.16
Cc1nc2scc(C)n2c(=O)c1S(=O)(=O)Nc1ccc(N2CCOCC2)c(Cl)c1 1.48
CCOc1ccc(Cn2nnc(C(=O)Nc3cc(OC)cc(OC)c3)c2N)cc1 1.13
CCOC(=O)N1CCN(c2ccc(S(=O)(=O)N(Cc3ccccc3)Cc3ccccc3)cn2)CC1 1.78
Cc1nc2ccccc2cc1OCc1ccc(F)cc1 1.29
